Source: PubChem
This is a sample that favours compounds with a hit; in the whole collection about 3.3% have one here.
Mcl1 Noxa PPI: disrupts binding of human Mcl-1 to Noxa peptide; Q07820; inhibition, % at 21.7 µM; TR-FRET Mcl-1/Noxa peptide binding, 2 h; 1.5% of 220,000 active;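 active = compounds that cut the protein-peptide binding signal by more than 50% relative to plate controls in a single-dose test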;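 also: His-tagged Mcl-1 with rhodamine Noxa BH3 peptide and terbium anti-His antibody; 0% = Mcl-1 plus Noxa peptide wells and 100% = peptide-only wells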
Target sequence (Q07820 whole entry, looked up): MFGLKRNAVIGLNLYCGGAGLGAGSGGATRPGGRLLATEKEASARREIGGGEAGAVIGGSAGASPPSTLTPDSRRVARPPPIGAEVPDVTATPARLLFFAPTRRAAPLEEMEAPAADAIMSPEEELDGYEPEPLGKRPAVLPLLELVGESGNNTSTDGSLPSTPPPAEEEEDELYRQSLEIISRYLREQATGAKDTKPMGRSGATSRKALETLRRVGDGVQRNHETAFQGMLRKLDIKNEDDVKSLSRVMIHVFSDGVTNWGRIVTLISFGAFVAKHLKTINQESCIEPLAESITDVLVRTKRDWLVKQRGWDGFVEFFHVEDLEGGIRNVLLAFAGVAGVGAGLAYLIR
14-3-3 Bad inh: disrupts binding of bovine 14-3-3 zeta to phospho-Bad peptide | inhibition, % at 21.7 µM | P63103 | TR-FRET 14-3-3zeta/Dy647-pBad peptide displacement, 1 h | AID 781 | 0.71% of 220,000 active;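 active = inhibition above about 70%, limit read from the data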;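 also: 0% = full 14-3-3 plus peptide FRET controls and 100% = background without 14-3-3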
Target sequence (P63103 whole entry, looked up): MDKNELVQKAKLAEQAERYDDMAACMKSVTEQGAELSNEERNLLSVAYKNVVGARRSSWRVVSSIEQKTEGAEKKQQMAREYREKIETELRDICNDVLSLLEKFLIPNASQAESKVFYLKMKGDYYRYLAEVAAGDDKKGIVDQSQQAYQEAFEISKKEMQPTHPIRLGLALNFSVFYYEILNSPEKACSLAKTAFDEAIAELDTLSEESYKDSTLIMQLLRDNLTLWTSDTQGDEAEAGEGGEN
Mcl1 Bid PPI: disrupts binding of human Mcl-1 to Bid peptide; Q07820; TR-FRET Mcl-1/Bid-Dy647 peptide binding, 1536-well; inhibition, % at 21.7 µM; 0.97% of 220,000 active;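 active = compounds that cut the binding signal by more than half at the single screening dose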;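 also: His-tagged Mcl-1 with europium anti-His antibody binding Bid BH3 peptide; 0% = Mcl-1 plus peptide wells and 100% = peptide-only wells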
Bim-Mcl-1: disrupts Bim peptide binding to human Mcl-1. Q07820. Bead-based flow cytometry, Bim peptide-Mcl-1 binding. inhibition, % at 10 µM. 0.1% of 190,000 active; in the data active = inhibition above about 40%;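 also: 0% = no compound tracer wells and 100% = peptide blocker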
eIF4E-4G inh: inhibitors of eIF4E and eIF4G interaction in translation initiation; TR-FRET eIF4E-eIF4GI(517-606) binding, 2 h; AID 782; inhibition, % at 21.7 µM; 0.37% of 220,000 active; P63073+Q04637;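 also: 0% = full FRET control wells and 100% = background wells lacking eIF4GI fragment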
p47phox inh: p47phox (human) inhibition; inhibition, % at 24.7 µM; p47phox/p22phox peptide binding, fluorescence polarization, 2 h; 0.53% of 220,000 active; AID 1274; P14598;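 also: 0% = p47phox with labelled peptide and 100% = labelled peptide alone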
* hit, by the source's call; . = no result given; ! = not active in a repeat; [ ] = dose if it differs, or a comment.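 The calls were made as follows, unless noted: active = inhibition above about 30% (limit read from the data); inactive = the rest.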

SMILES	Mcl1 Noxa PPI	14-3-3 Bad inh	Mcl1 Bid PPI	Bim-Mcl-1	eIF4E-4G inh	p47phox inh
COc1ccc(-c2nc3cc([N+](=O)[O-])ccc3o2)cc1	11	0	-29	-1	3	-4
CCOCCCn1c(C)nc2c(c1=O)c1nc3ccccc3nc1n2CCC1=CCCCC1	12	27	66*	-3	-7	-20
CCOP(=O)(O)c1ccccc1OCCOCCOc1ccccc1P(=O)(O)OCC	54*	31	30	-1	-2	-20
COC(=O)c1ccc(COC(=O)c2ccc(CS(=O)(=O)c3ccc(C)cc3)cc2)cc1	-1	8	81*	0	-7	-2
C/C(=N\Nc1ccc(C(=O)O)cc1)c1ccc2c(c1)Nc1ccccc1S2	87*	10	57*	.	12	-18
O=Cc1ccc(N2CCCC2)c([N+](=O)[O-])c1	11	1	1	2	1	0
C/C(=N\NC(=O)CCc1ccc(S(=O)(=O)N2CCOCC2)cc1)c1ccccc1Cl	18	-10	-13	0	2	0
O=c1oc2ccccc2cc1-c1csc(Nc2nc3c(F)cccc3s2)n1	70*	27	33	-4	18	-56
N=C(N)SCP(=O)(c1ccccc1)c1ccccc1	9	-1	56*	.	-13	-2
CC(=O)Nc1ccc(-c2nc3c(C)cccc3[nH]2)cc1	13	72*	12	0	6	-15
CCCCCNC(=O)C1CCC(Cn2c(=S)[nH]c3ccccc3c2=O)CC1 (centres undefined)	-6	-9	-12	-2	2	-7
CCOC(=O)c1ccc(-n2c(C)nc3ccc(Br)cc3c2=O)cc1	7	-2	34	.	-5	-2
CC1CCN(CC(=O)NC(=O)NCc2ccccc2)CC1	-1	1	3	-5	-4	-2
Cc1cccc(NC(=O)c2cc(NC(=O)C3CCCCC3C(=O)O)ccc2N2CCCCC2)c1 (centres undefined)	19	13	-7	-1	1	-6
Cc1ccc2c(c1C)NC(C(=O)O)C1CC=CC21 (centres undefined)	99*	38	96*	1	61*!	-7
O=[N+]([O-])c1ccc2nc(-c3ccc(Cl)cc3)[nH]c2c1	45	9	-3	-3	-3	-18
CC(/C=N/n1c(-c2cc(C)[nH]n2)n[nH]c1=S)=C\c1ccco1	44	14	-143	.	8	-12
Cc1cccc(N2CCN(S(=O)(=O)c3ccc4c(c3)n(C)c(=O)c(=O)n4C)CC2C)c1 (centres undefined)	41	1	56*	-4	-2	-3
C=CCN(C(=O)CNC(=O)c1cccs1)C(C(=O)NC1CCCCC1)c1cccnc1 (centres undefined)	13	-4	9	5	-5	47*
CC1=NOC(=O)/C1=C/c1ccc(-c2ccc(Cl)cc2)o1	67*	51	67*	0	-18	116*
CC1CCN(S(=O)(=O)c2cccc(C(=O)Nc3ccccn3)c2)CC1	4	-2	79*	-4	1	-10
COc1ccc(/C(C)=N/Nc2cccc(C(=O)O)c2)cc1OC	15	-1	-14	0	1	-2
Cc1nn(-c2ccccc2)c2nc(C(Cl)(Cl)Cl)[nH]c(=O)c12	14	9	38	.	6	-13
COC(=O)/C=C1\OC(c2ccccc2)=CC1=O	66*	-6	1	-15	10	-3
Cc1cc(C)n2c(SC/C(O)=C(\C#N)c3nc4ccccc4[nH]3)nnc2n1	86*	-5	-7	-1	9	-19
SMILES	Mcl1 Noxa PPI	14-3-3 Bad inh	Mcl1 Bid PPI	Bim-Mcl-1	eIF4E-4G inh	p47phox inh
Cc1nn(-c2ccc(C(=O)O)cc2)c(C)c1Cl	0	1	-18	4	0	-2
OC(CON=C1c2ccccc2-c2ccccc21)CN1CCNCC1 (centres undefined)	23	9	42	-2	1	.
CCCCn1c(NC(=O)c2ccccc2Cl)c(C#N)c2nc3ccccc3nc21	-2	54	19	0	9	-12
Cc1ccc(-c2nc(N/N=C/c3ccncc3)c3ccccc3n2)cc1	48	23	66*	0	-32	-93
COc1ccc(C(=O)COc2ncnc3cc(Cl)ccc23)cc1	-12	2	-10	.	-5	-3
CCOc1nsc(OCC)n1	59*	1	-4	.	2	6
CCCCNc1c(N)n(CC(C)C)c(=O)[nH]c1=O	-6	-7	-16	2	-3	-8
CC(C)=CCN1CCN(Cc2cnc(C)s2)CC1CCO (centres undefined)	-1	-3	-19	5	2	-9
Clc1ccccc1OCCN1CCC(Cc2ccccc2)CC1	30	38	63*	-3	0	-11
COc1ccc(-c2cnnn2-c2ccc(NC(=O)c3ccc(S(=O)(=O)N4CCCCC4)cc3)cc2)cc1	0	3	6	0	-22	-10
c1ccc2c(N3CCOCC3)nc(-c3ccncc3)nc2c1	7	5	12	-10	0	-17
COc1ccc(CC(=O)NNC(=O)c2nn(Cc3ccccc3)c(=O)c3ccccc23)cc1OC	17	4	5	.	9	142*
Cc1ccc2c(c1)N(CCC(=O)NCCN1CCOCC1)C(=O)CO2	52*	-9	-7	-3	-9	7
CCCCOc1ccc(CC2CCC(=O)NC2=O)cc1 (centres undefined)	14	-15	1	2	-5	-5
Cc1cccc2cc(-c3nc4c(C)cccn4c3NCc3ccco3)c(=O)[nH]c12	-5	-10	-47	-2	-4	-3
O=C(O)C[C@@H]1C(=O)O[C@@H]2C(COC(=O)c3cc(O)c(O)c(O)c3)O[C@@H](OC(=O)c3cc(O)c(O)c(O)c3)[C@@H](OC(=O)c3cc(O)c(O)c4c3[C@H]1[C@H](O)C(=O)O4)[C@H]2OC(=O)c1cc(O)c(O)c(O)c1 (some centres undefined)	100*	81*	76*	.	38*	-70
CCC1=NN2C(=N)/C(=C\c3cccn3-c3ccc(C)c(C)c3)C(=O)N=C2S1	12	-12	-37	0	-4	-31
O=C1Nc2ccc(F)cc2C12Nc1ccccc1-c1nnc(SCc3ccccc3)nc1O2 (centres undefined)	15	-1	2	-3	-12	14
Cc1ccc(-n2cc(-c3ccccc3)c3c(NN4CCOCC4)ncnc32)cc1	18	-28	-35	-1	-3	94*
Nc1c(C(=O)NCc2cccnc2)sc(=S)n1-c1ccccc1	14	5	-11	-2	33*	-10
O=C(CN(Cc1ccccc1)S(=O)(=O)c1ccccc1)N/N=C/c1ccccc1C(=O)O	10	-1	-49	0	1	0
CC(=O)N1C(=O)C2(C(C#N)=C(N)Oc3n[nH]c(-c4ccccn4)c32)c2ccccc21 (centres undefined)	-13	6	-33	-2	4	151*
C=C(C)C1CC=C(C)/C(=N/NC(=O)c2ccc(NC(=O)c3cccc(C)c3)cc2)C1 (centres undefined)	9	-4	-59	0	0	37*
CCCn1c(C(C)NC(=O)c2ccccc2)nc2ccccc21 (centres undefined)	-1	-6	2	.	1	7
